# Measured values reported in ChEMBL document CHEMBL1961873, “Compounds: GSK PKIS; Assays: Nanosyn kinase panel” (2012).
# Target: T1, Ephrin type-B receptor 4 (Homo sapiens) (UniProt P54760)
# T1 sequence (whole entry): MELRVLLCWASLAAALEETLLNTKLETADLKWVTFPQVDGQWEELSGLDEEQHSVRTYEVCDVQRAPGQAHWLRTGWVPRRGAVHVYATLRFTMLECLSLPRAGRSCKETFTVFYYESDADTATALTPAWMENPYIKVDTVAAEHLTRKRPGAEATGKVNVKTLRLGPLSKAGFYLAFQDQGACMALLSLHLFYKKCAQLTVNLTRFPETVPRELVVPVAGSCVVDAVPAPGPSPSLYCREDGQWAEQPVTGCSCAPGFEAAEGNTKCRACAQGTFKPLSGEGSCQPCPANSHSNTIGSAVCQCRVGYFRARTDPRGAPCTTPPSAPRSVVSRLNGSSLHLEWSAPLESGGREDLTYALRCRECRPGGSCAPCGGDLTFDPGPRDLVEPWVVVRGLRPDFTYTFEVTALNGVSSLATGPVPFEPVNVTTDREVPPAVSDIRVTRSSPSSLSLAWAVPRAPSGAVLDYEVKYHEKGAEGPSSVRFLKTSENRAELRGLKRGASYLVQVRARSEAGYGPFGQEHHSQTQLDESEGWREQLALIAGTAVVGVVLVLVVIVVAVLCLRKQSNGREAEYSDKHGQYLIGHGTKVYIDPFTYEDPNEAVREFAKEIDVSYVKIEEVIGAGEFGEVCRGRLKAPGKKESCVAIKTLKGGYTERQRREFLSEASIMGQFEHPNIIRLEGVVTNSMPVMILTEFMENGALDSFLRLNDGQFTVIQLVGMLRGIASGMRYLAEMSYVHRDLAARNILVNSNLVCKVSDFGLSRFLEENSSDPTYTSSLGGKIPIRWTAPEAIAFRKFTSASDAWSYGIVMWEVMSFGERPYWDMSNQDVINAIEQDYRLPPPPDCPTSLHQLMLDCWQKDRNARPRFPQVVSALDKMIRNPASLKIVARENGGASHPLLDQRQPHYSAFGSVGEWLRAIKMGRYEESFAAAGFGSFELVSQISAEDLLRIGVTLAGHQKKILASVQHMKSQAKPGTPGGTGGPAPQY
# Conditions: at 0.1 µM
row,Structure (SMILES),inhibition
1,O=C1Nc2ccc(-c3cccnc3)cc2C1=Cc1cc(Br)c(O)c(Br)c1,2.97%
2,CN(C)c1cc2c(Nc3ccc4c(cnn4Cc4ccccc4)c3)ncnc2cn1,0.91%
3,CCS(=O)(=O)c1ccc(OC)c(Nc2nccc(N(C)c3ccc4c(C)n[nH]c4c3)n2)c1,17.4%
4,COC(=O)c1cncc(/C=C/c2c(C)cc(O)cc2C)c1,6.99%
5,O=S(=O)(CCOCc1ccc(-c2ccc3ncnc(Nc4ccc(OCc5cccc(F)c5)c(Cl)c4)c3c2)o1)c1ccccc1,1.15%
6,O=C(Nc1ccc(Oc2ccc3[nH]c(NC(=O)c4ccco4)nc3c2)cc1)Nc1cc(C(F)(F)F)ccc1F,8.82%
7,Cc1cc(-c2ccccn2)cc(C)c1/C=C/c1cncc(-c2nn[nH]n2)c1,1.86%
8,Cc1cc(O)cc(C)c1/C=C/c1cncc(C(=O)N(C)C)c1,3.23%
9,CS(=O)(=O)Nc1cccc(-c2ccc3c(NC(=O)C4CC4)n[nH]c3c2)c1,0.62%
10,CN(C)CCCn1c(-c2nonc2N)nc2cnccc21,3.38%
11,CCn1c(-c2nonc2N)nc2c(C#CC(C)(C)O)nc(OCCNC)cc21,2.31%
12,Cc1ccc2c(c1)/C(=N/Nc1ccc(S(N)(=O)=O)cc1)C(=O)N2,0.65%
13,Cc1ccc2c(-c3ccnc(Nc4cccc(C(F)(F)F)c4)n3)c(-c3ccccc3)nn2n1,7.62%
14,FC(F)(F)c1ccc(-c2nn3ncccc3c2-c2ccnc(Nc3ccc4c(c3)OCCO4)n2)cc1,0.48%
15,Cc1ccc(Nc2ccnc(Nc3cccc(C(N)=O)c3)n2)cc1O,2.22%
16,COc1cc2ncnc(Nc3ccc4c(cnn4Cc4ccccc4)c3)c2cc1OC,1.36%
17,Cc1nc(-c2ccccc2)n2nc(NCCCN3CCOCC3)ncc12,1.32%
18,COc1ccc2ncnc(Nc3ccc(OCc4ccccc4)cc3)c2c1,2.58%

# Target: T1, Ephrin type-B receptor 4 (Homo sapiens)
# Conditions: at 1 µM
row,Structure (SMILES),inhibition
1,CN(C)C(=O)O[C@@H]1CN[C@@H](C#Cc2cc3ncnc(Nc4ccc(OCc5cccc(F)c5)c(Cl)c4)c3s2)C1,3.64%
2,N#Cc1c(NC(=O)c2ccccc2F)sc2c1CCCC2,0.07%
3,Cc1ccc2c(-c3ccnc(Nc4ccc5c(c4)OCCO5)n3)c(-c3ccc(C(F)(F)F)cc3)nn2n1,1.46%
4,COc1cccc(-n2nc(C)c3c(N/N=C(\C)c4ccncc4)ncnc32)c1,1.01%
5,NS(=O)(=O)c1ccc(N/N=C2\C(=O)Nc3ccc(Cl)cc32)cc1,2.86%
6,CCOc1nccc2c1nc(-c1nonc1N)n2CC,0.5%
7,Cc1ccc(C(=O)NC2CC2)cc1-c1ccc2[nH]ncc2c1,-0.31%
8,c1ccc(Nc2ncc(-c3ccccc3)o2)cc1,5.49%
9,Cc1cc(Cl)cc2c1NC(=O)C2=NNc1ccc(S(N)(=O)=O)cc1,1.46%
10,O=C1Nc2ccccc2/C1=C/Nc1ccc2[nH]c(=O)[nH]c2c1,5.98%
11,Nc1nccc(-c2c(-c3ccc(F)cc3)ncn2CCCN2CCOCC2)n1,3.04%
12,[O-][S+]1CCN(Cc2ccc(-c3ccc4ncnc(Nc5ccc(OCc6ccccc6)c(Cl)c5)c4c3)o2)CC1,-0.05%
13,NS(=O)(=O)c1cccc(-c2cc3ccncc3cc2OCc2ccccc2)c1,2.84%
14,CCCN1CCCC(c2ccc(Nc3nc(Nc4cc(F)ccc4C(N)=O)c4cc[nH]c4n3)c(OC)c2)C1 (configuration not stated),4.67%
15,OCc1ccc(-c2nc(-c3ccccn3)c(-c3ccc4c(c3)OCO4)[nH]2)cc1,4.09%
16,COc1ccc(-c2nn3ncccc3c2-c2ccnc(Nc3cccc(C(F)(F)F)c3)n2)cc1,5.01%
17,O=C1Nc2ccc(-c3cccnc3)cc2C1=Cc1cc(Br)c(O)c(Br)c1,3.11%

row,Structure (SMILES),inhibition
1,CN(C)c1cc2c(Nc3ccc4c(cnn4Cc4ccccc4)c3)ncnc2cn1,2.11%
2,CCS(=O)(=O)c1ccc(OC)c(Nc2nccc(N(C)c3ccc4c(C)n[nH]c4c3)n2)c1,65.8%
3,COC(=O)c1cncc(/C=C/c2c(C)cc(O)cc2C)c1,38.7%
4,O=S(=O)(CCOCc1ccc(-c2ccc3ncnc(Nc4ccc(OCc5cccc(F)c5)c(Cl)c4)c3c2)o1)c1ccccc1,1.36%
5,O=C(Nc1ccc(Oc2ccc3[nH]c(NC(=O)c4ccco4)nc3c2)cc1)Nc1cc(C(F)(F)F)ccc1F,63.8%
6,Cc1cc(-c2ccccn2)cc(C)c1/C=C/c1cncc(-c2nn[nH]n2)c1,4.98%
7,Cc1cc(O)cc(C)c1/C=C/c1cncc(C(=O)N(C)C)c1,7.53%
8,CS(=O)(=O)Nc1cccc(-c2ccc3c(NC(=O)C4CC4)n[nH]c3c2)c1,0.5%
9,CN(C)CCCn1c(-c2nonc2N)nc2cnccc21,2.2%
10,CCn1c(-c2nonc2N)nc2c(C#CC(C)(C)O)nc(OCCNC)cc21,2.13%
11,Cc1ccc2c(c1)/C(=N/Nc1ccc(S(N)(=O)=O)cc1)C(=O)N2,0.71%
12,Cc1ccc2c(-c3ccnc(Nc4cccc(C(F)(F)F)c4)n3)c(-c3ccccc3)nn2n1,46.4%
13,FC(F)(F)c1ccc(-c2nn3ncccc3c2-c2ccnc(Nc3ccc4c(c3)OCCO4)n2)cc1,10.2%
14,Cc1ccc(Nc2ccnc(Nc3cccc(C(N)=O)c3)n2)cc1O,29.1%
15,COc1cc2ncnc(Nc3ccc4c(cnn4Cc4ccccc4)c3)c2cc1OC,2.63%
16,Cc1nc(-c2ccccc2)n2nc(NCCCN3CCOCC3)ncc12,4.69%
17,COc1ccc2ncnc(Nc3ccc(OCc4ccccc4)cc3)c2c1,0.41%
